VP16 counter: VP16 counterscreen qHTS for inhibitors of ROR gamma transcriptional activity. Drosophila S2 Gal4-VP16 UAS-luciferase, luminescence, 20 h. 310,000 compounds, 3.5% hits. Potency, µM (titrated, usually from 53.6 µM), actives largely listed as inhibitors. AID 2546, 2010;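 note: Gal4-VP16 expression switched on by copper sulfate through the metallothionein promoter; nearly all actives have a fitted effect of over 50% in size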
RORgamma inh: qHTS for inhibitors of ROR gamma transcriptional activity | Drosophila S2 Gal4-RORgamma UAS-luciferase reporter, 20 h | Potency, µM (titrated, usually from 53.6 µM), actives largely listed as inhibitors | 310,000 compounds, 5.4% hits | AID 2551, 2010; note: nearly all actives have a fitted effect of over 60% in size
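Compounds are pin-transferred onto Drosophila Schneider cells expressing a copper-inducible Gal4–ROR gamma transactivation domain fusion. After 1 hr, copper sulfate is added to 700 uM final; luciferase is read 20 hr later.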
p53 reactivator: qHTS assay for re-activators of p53 using a Luc reporter | Potency, µM (titrated, usually from 92.2 µM), most hits filed as activators | H1299 p53-A138V BP100-luciferase reporter, luminescence, 24 h | 320,000 compounds, 0.063% hits; note: nearly all actives have a fitted effect of over 45% in size
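H1299 (p53-null), stable ts p53-A138V + BP100-Luc; 1000 cells/well, Opti-MEM/10% FBS; cpd 4 pt, 1:5; 24 h, 37 deg C, 5% CO2; detection reagent 10 min RT; luminescence.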
Six1-Eya2 blk: qHTS Assay for Inhibitors of the Six1/Eya2 Interaction. Homeobox protein SIX1 (Homo sapiens) + Protein phosphatase EYA2 (Homo sapiens), …. AlphaScreen GST-Six1/His-Eya2 binding, biochemical; active compounds read low. activity change, % (test concentration not listed). 360,000 compounds, 0.56% hits. AID 651725, 2012; in the data active = activity change below about -65%; inconclusive = mostly about -30% to -63%
Target sequence (O00167 whole entry, looked up): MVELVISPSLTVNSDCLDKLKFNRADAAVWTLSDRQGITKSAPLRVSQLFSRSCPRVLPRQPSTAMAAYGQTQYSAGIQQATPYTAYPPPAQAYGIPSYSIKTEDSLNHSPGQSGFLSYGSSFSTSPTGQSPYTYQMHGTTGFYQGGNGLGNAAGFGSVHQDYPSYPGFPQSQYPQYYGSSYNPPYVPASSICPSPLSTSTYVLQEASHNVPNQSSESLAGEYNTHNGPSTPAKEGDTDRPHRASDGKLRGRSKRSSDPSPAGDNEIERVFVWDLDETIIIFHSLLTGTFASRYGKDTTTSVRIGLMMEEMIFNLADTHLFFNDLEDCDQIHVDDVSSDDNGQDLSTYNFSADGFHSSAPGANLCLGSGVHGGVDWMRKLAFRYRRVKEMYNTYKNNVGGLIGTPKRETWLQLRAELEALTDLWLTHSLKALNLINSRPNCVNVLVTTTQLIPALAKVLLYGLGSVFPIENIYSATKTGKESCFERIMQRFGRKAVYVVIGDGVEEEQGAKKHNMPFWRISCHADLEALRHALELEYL
Target sequence (Q15475 whole entry, looked up): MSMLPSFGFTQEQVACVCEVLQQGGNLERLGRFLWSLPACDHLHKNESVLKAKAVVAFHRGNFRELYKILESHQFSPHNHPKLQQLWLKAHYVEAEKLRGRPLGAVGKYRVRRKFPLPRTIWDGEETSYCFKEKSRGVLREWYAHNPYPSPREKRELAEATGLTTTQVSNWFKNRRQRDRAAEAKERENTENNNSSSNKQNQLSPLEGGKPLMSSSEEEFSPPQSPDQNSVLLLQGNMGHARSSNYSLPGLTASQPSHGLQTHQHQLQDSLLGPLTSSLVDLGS
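Compounds are tested against tagged Six1 and Eya2 proteins bridged by glutathione donor and nickel acceptor beads; after a one-hour incubation at 37 °C without light, AlphaScreen emission is recorded.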
CtBP-E1A blk: qHTS Assay for Inhibitors of the CtBP/E1A Interaction. CtBP / adenovirus E1A interaction (AlphaScreen). AlphaScreen GST-E1A/His-CtBP binding, 1536-well; active compounds read low. activity change, % (concentration not given with the values). 340,000 compounds, 0.49% hits. AID 651724, 2012; in the data active = activity change below about -65%; inconclusive = mostly about -30% to -63%
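GST-E1A and His-tagged CtBP (125 nM each as 5X stock) were preincubated with pin-transferred compound for 2 h at 37 °C in the dark, then glutathione donor and nickel acceptor beads were added for 1 h before AlphaScreen reading.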
Large screens that a line does not name were inactive; ! = not active in a repeat. Compounds with a hit are over-represented: about 5.4% of the library has one in this group of screens. Unless noted, calls come from the whole dose curve; as a rule, active = well fitted curve in the direction sought with a large enough effect; inconclusive = small, poorly fitted or top-dose-only effect, or another doubt; inactive = no such curve, though single readings can be large; an effect the other way counts as inactive or inconclusive.

COC(=O)[C@H](CC(C)C)N1Cc2cc(OC)cc(OC)c2-c2ccccc2S1(=O)=O	none (no result: VP16 counter, RORgamma inh)
Cc1cc(O)c(C(C)C)cc1NC(=O)Nc1ccc([N+](=O)[O-])cc1	none (no result: VP16 counter, RORgamma inh, p53 reactivator)
CCOC(=O)c1csc(NC(=O)c2ccc(S(=O)(=O)N(C)C)cc2)n1	none
CC1(C)SC(=S)N(/N=C/c2cccnc2)C1N(O)C(=O)Nc1ccccc1 (stereo unspecified)	none (no result: CtBP-E1A blk)
COc1cc(C(=O)Nc2ccc(S(=O)(=O)N3CCOCC3)cc2)c([N+](=O)[O-])cc1OC	none
C=CCNc1nc(-c2ccc(OC)cc2OC)cs1	VP16 counter 18µM, p53 reactivator inconclusive
N=c1oc2ccc3ccccc3c2cc1C(N)=S	VP16 counter inconclusive, RORgamma inh 6.3µM (no result: CtBP-E1A blk)
O=C(NCCc1cscn1)C1CCC(=O)N(Cc2ccc(Cl)cc2)C1 (stereo unspecified)	VP16 counter inconclusive, RORgamma inh 20µM
C/C(CC(=O)Nc1cc(C)ccn1)=N\NC(=O)c1cccc(C)c1O	VP16 counter 5µM, RORgamma inh 11µM, p53 reactivator inconclusive
CCCCn1c(N)c(C(=S)NC(=O)CC(C)C)c(=O)n(C)c1=O	VP16 counter 1.1µM, RORgamma inh 1.1µM
Cc1onc(-c2c(F)cccc2Cl)c1C(=O)Nc1cccc2nsnc12	none
C=CCNc1nc(C(=O)OC(C)C(=O)c2ccc(C)cc2)cs1 (stereo unspecified)	p53 reactivator inconclusive (no result: VP16 counter, RORgamma inh, CtBP-E1A blk)
Cc1cc(NC(=O)COc2cccc3cccnc23)no1	none (no result: Six1-Eya2 blk, CtBP-E1A blk)
CN1C/C(=C/c2cccnc2)C(=O)/C(=C/c2cccnc2)C1	VP16 counter 2.8µM, RORgamma inh 5.6µM
S=C1NC(c2cccs2)=CC(c2ccc(Br)cc2)N1 (stereo unspecified)	VP16 counter 4µM, RORgamma inh 3.5µM
CCC(C)CCCCNC1=NCCS1 (stereo unspecified)	RORgamma inh inconclusive
Oc1ccccc1-c1cc(-c2ccccc2)no1	none (no result: p53 reactivator)
NC(=O)Nc1nc2ccccc2[nH]1	none (no result: p53 reactivator, Six1-Eya2 blk, CtBP-E1A blk)
CCOC(=O)C1=C(C)NC(=S)NC1c1ccc(OCC(=O)N2CCCCCC2)c(OC)c1 (stereo unspecified)	none
CN1C(=O)c2cccc3c(S(=O)(=O)Nc4ccc(O)c(C(=O)O)c4)ccc1c23	Six1-Eya2 blk -72, CtBP-E1A blk inconclusive
CCCC(=O)NC(c1ccccc1)c1c(O)ccc2ccccc12 (stereo unspecified)	RORgamma inh inconclusive (no result: p53 reactivator, CtBP-E1A blk)
CC(=O)Nc1ccc(S(=O)(=O)Oc2ccc(C(=S)N3CCC(O)CC3)cc2)cc1	VP16 counter 35µM, RORgamma inh inconclusive
Cc1cc(C)c2nc(SC(C)C(=O)NCC(=O)Nc3ccc(F)c(F)c3F)cc(C)c2c1 (stereo unspecified)	none
CC1=NN(C(=O)Cn2ccc([N+](=O)[O-])n2)C(O)(C(F)(F)F)C1 (stereo unspecified)	VP16 counter inconclusive, RORgamma inh inconclusive
Cc1ccc(/C(=N/Nc2ncnc3ccccc23)C(=O)O)cc1	VP16 counter 0.89µM, RORgamma inh 0.05µM, p53 reactivator inconclusive, Six1-Eya2 blk -84, CtBP-E1A blk -77
Cc1csc2ncnc(N3CCN(S(=O)(=O)c4cccc(C(F)(F)F)c4)CC3)c12	VP16 counter 10µM, RORgamma inh inconclusive
Cc1ccc(C2N(c3nccs3)C(=O)C3CCCN32)cc1 (stereo unspecified)	RORgamma inh 13µM
CC(=O)c1cc(C(=O)Nc2ccc3ccccc3c2)c(C)o1	none
CC(C)(CO)NCC(=O)Nc1cc(C(F)(F)F)cc(NC(=O)CNC(C)(C)CO)c1Cl	none
CC1(C)Cc2nc3[nH]c(=S)n(-c4ccccc4)c(=O)c3cc2CO1	none (no result: VP16 counter, RORgamma inh, p53 reactivator)
Nc1ccc(S(=O)(=O)NCc2ccccn2)cc1	none
Cc1cc(O)ccc1Nc1cc(-c2cccc(N)c2)ncn1	none (no result: VP16 counter, RORgamma inh, p53 reactivator)
CCC(=O)OCC(=O)C1(OC(=O)CC)[C@H](C)C[C@H]2[C@H]3[C@H]([C@@H](O)C[C@@]21C)[C@@]1(C)C=CC(=O)C=C1C[C@H]3Cl (stereo partly specified)	none (no result: VP16 counter, RORgamma inh)
CCOC(=O)[C@@H](N)CS	none (no result: p53 reactivator, Six1-Eya2 blk, CtBP-E1A blk)
O=C(/C=C\c1ccccc1)Oc1cccc2cccnc12	VP16 counter 3.2µM, RORgamma inh 1.4µM, Six1-Eya2 blk -67 (no result: CtBP-E1A blk)
Clc1ccc(CNc2ccc(CNc3ncn[nH]3)cc2)c(Cl)c1	VP16 counter 12.6µM, RORgamma inh inconclusive
O=C(O)CCCn1cc(NC(=O)COc2cc(F)ccc2[N+](=O)[O-])cn1	VP16 counter 0.5µM
Cc1nnc(C)n1/N=C/c1ccc(-c2ccccc2Cl)o1	none
C=C(C)C1(O)OC(=O)C=C1OC (stereo unspecified)	VP16 counter 11.2µM, RORgamma inh 12.6µM
COC(=O)/C=C/c1cccc(N(Cc2ccc(-c3ccc(N(C)C)cc3)cc2)C(=O)C2CCCCC2)c1	none (no result: p53 reactivator, Six1-Eya2 blk, CtBP-E1A blk)
COc1ccc(C(=O)On2c(-c3ccc(Br)cc3)nc3ccccc3c2=O)cc1	VP16 counter 5µM, RORgamma inh 7.1µM
Cc1ccc(/C=C2\SC(=S)N(CCCC(=O)N3CCOCC3)C2=O)cc1	VP16 counter inconclusive, RORgamma inh 3.2µM
CC(C)(C)c1ccc(C(=O)NCCc2ccccc2)cc1	VP16 counter inconclusive, p53 reactivator inconclusive
O=C(N/N=C/C1CCCCC1)c1cc(Cl)ccc1O	RORgamma inh 12.6µM
Cc1ccc2nc(/N=C(\N)NC(=O)NC3CCCCC3)nc(C)c2c1	VP16 counter 7.1µM
Oc1cc(Cc2ccccc2)cnc1CN1CCCCC1	none
CCc1nc(SCC(=O)O)c2c3c(sc2n1)COC(C)(C)C3	none
O=C(O)C1=C(C(=O)O)C2C=CC1C2	none (no result: VP16 counter, RORgamma inh, p53 reactivator)
O=C(NCCOc1ccc(F)cc1)C1CCC(=O)N(CCc2ccccn2)C1 (stereo unspecified)	none
COc1ccc(C(=O)Oc2cccc3cccnc23)cc1[N+](=O)[O-]	VP16 counter 3.16µM, RORgamma inh 2.24µM, Six1-Eya2 blk -88.2, CtBP-E1A blk -72.4
COCCCNC(=S)NNC(=S)NCCCOC	RORgamma inh inconclusive
COc1cccc(Nc2ncc3nc(-c4ccc(Cl)cc4)c(=O)n(C4CC4)c3n2)c1	none (no result: p53 reactivator, Six1-Eya2 blk, CtBP-E1A blk)
CC(C)COC(=O)c1cccc2c1-c1ccccc1/C2=N\O	VP16 counter 11µM, RORgamma inh inconclusive
NC(=O)c1ccc(-c2ncc(-c3ccccc3)o2)cc1	VP16 counter 11.2µM, RORgamma inh 1.78µM
CC[C@@H](C(=O)[C@@H](C)[C@@H](O)[C@H](C)[C@@H]1O[C@@H]([C@@H](CC)C(=O)O)CC[C@@H]1C)[C@H]1O[C@]2(C=C[C@@H](O)[C@]3(CC[C@@](C)([C@H]4CC[C@](O)(CC)[C@H](C)O4)O3)O2)[C@H](C)C[C@@H]1C	none (no result: VP16 counter, RORgamma inh, p53 reactivator)
CC1CC(C)CN(C(=O)COc2ccc([N+](=O)[O-])cc2Cl)C1 (stereo unspecified)	none
CC(=O)C1=C(O)C(=O)N(c2cccc(Br)c2)C1c1ccccc1Cl (stereo unspecified)	none
O=C(N/N=C/c1ccc[nH]1)c1sc2ccccc2c1Cl	VP16 counter 0.56µM, RORgamma inh 0.32µM, p53 reactivator inconclusive

Source: PubChem
